# SKN-1 inh = C. elegans SKN-1 inhibition. 0.49% of 360,000 active. AID 624304. C. elegans VP596 Pgst-4::GFP/RFP ratio, acrylamide-induced, 24 h. inhibition, % at 21.8 µM;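 active = interference check ratio from 0.5 to 1.5 plus GFP to RFP signal ratio inhibition reaching or exceeding a fixed threshold, cut at about 30% in these data, passing the limit was not always enough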
# M1 antag = blocks human M1 muscarinic receptor; P11229; 1.3% of 360,000 active; inhibition, % at 3 µM; CHO-K1 hM1, Fluo-8 calcium fluorescence, ACh EC80 antagonist; AID 588852;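 active = percent inhibition above its own plate's cutoff, namely the mean of that plate's compound wells plus 3 SD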;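 note: peak over basal fluorescence ratio during 140 s after agonist addition; 0% = ACh EC80 plus DMSO and 100% = DMSO alone without agonist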
# CHRM1 agonist = activates human CHRM1 receptor | 0.33% of 360,000 active | activation, % at 3 µM | P11229 | CHO-K1 hM1, Fluo-8 calcium fluorescence, agonist mode; 0% DMSO, 100% acetylcholine EC100;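 active = activation above the run's mean compound activation plus 3 SD, cut at about 16% in these data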;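 note: peak over basal fluorescence ratio within a 140 s kinetic read after compound addition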
# CHRM1 PAM = human CHRM1 positive allosteric modulation. P11229. CHO-K1 hM1, Fluo-8 calcium fluorescence, ACh EC20; 0% = ACh EC20, 100% = maximal ACh. activation, % at 3 µM. 0.088% of 360,000 active. AID 588819; in the data active = activation above about 19%, passing the limit was not always enough
# ATG4B inhibitor = blocks human ATG4B protease cleavage of LC3 substrate; inhibition, % at 8.33 µM; ATG4B cleavage of LC3-PLA2, NBD-HPC fluorescence, 1 h; AID 504462; 0.51% of 340,000 active; Q9Y4P1; in the data active = inhibition above about 40%
# Target sequence (Q9Y4P1 whole entry, looked up): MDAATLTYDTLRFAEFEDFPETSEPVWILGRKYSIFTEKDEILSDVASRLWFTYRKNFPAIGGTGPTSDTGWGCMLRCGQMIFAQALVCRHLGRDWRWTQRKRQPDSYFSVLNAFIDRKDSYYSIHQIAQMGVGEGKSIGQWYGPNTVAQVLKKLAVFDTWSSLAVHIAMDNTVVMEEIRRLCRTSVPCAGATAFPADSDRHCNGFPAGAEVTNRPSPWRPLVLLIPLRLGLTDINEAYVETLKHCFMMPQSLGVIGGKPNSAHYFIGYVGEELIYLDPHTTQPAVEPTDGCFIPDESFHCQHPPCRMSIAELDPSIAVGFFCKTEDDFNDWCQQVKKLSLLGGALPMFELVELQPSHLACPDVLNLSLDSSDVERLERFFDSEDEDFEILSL
# Myeloid diff MLP = promotes myeloid progenitor differentiation. calls only at 10 µM. 1% of 360,000 active. ER-HoxA9 myeloid progenitors, lysozyme-GFP differentiation, flow cytometry;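 active = normalized GFP-positive differentiation at or above the plate's own cutoff, the solvent-only control mean plus 3 SD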;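 note: cells exposed to compound for four days before flow analysis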
# The depositor's hits bear a star; i = inactive; ? = inconclusive; nt = no result given; + = active, no number. Shown are actives, neighbours in structure and some others; about 3.5% of the full set was active somewhere.
SMILES,SKN-1 inh,M1 antag,CHRM1 agonist,CHRM1 PAM,ATG4B inhibitor,Myeloid diff MLP
CC(C(=O)N1CCN(C)CC1)N1C(=O)c2ccccc2C1=O (stereo not given),36*,-12,-6,10,-14,i
COc1cc(S(=O)(=O)N2CCC(c3nc4ccccc4s3)CC2)ccc1S(=O)(=O)NC1CCCC1,9,-11,-4,3,-10,i
O=C(O)CC1(C(=O)O)CC2C=CC1C2 (stereo not given),10,2,-1,1,nt,i
O=C(c1ccccc1)c1nc2ccccc2n(CCCn2c(=O)c(C(=O)c3ccccc3)nc3ccccc32)c1=O,-5,4,0,5,-4,+
CC(=O)Cc1cc(O)c2ccccc2c1OC(=O)c1ccc(Br)cc1,13,7,-3,0,-17,+
CCCCCCCCN1[C@@H](CC(=O)O)c2cc(C(F)(F)F)ccc2S1(=O)=O,2,15,-9,-6,2,i
CC(=O)NC1CCCc2c1cnn2-c1ccc(C(C)(C)C)cc1 (stereo not given),-8,-11,-1,3,-14,i
O=C(/C=C/c1ccccc1)/C=C/c1ccccc1,81*,-2,-6,0,5,?
COc1ccccc1CNc1nc(NCc2ccccc2OC)c2sccc2n1,-1,31*,-2,-18,nt,i
O=C1NC[C@H](c2ccccc2)OC(=O)[C@@H](Cc2ccc(F)cc2)C/C=C\C[C@H]1CC(=O)N(CCO)Cc1ccccc1,14,34*,-2,-14,-1,?
O=C(NCC1CCCO1)C1CCCN(S(=O)(=O)c2cccc3nsnc23)C1 (stereo not given),8,2,-4,-2,-5,i
COc1cc(OC)cc(C(=O)NC(C(=O)NCc2ccccn2)C(C)C)c1 (stereo not given),-1,78*,-9,-29,-7,i
CC1=C(C(=O)O)N2C(=O)C(NC(=O)c3nn(C)cc3[N+](=O)[O-])C2SC1 (stereo not given),-14,16,-4,-14,-2,i
Cc1cc(C)n(C(C)CC(=O)N2CCc3ccccc32)n1 (stereo not given),2,33*,-5,-16,-7,i
Clc1ccccc1-c1nnc(-c2ccccc2Cl)o1,67*,-3,-4,0,9,i
CCC(CN(C)C)Oc1cc(NCc2ccccc2)c2ncn(C(C)C)c2c1 (stereo not given),10,6,-11,-4,1,+
COc1cc(/C=C/C(=O)/C=C(O)/C=C/c2ccc(O)c(OC)c2)ccc1O,6,34,10,-16,36,i
Cc1ccc(N2CC(C)Cn3c2nc2c3c(=O)[nH]c(=O)n2C)cc1C (stereo not given),13,-7,-7,4,0,nt
Cc1cc(C)c(CN2CCN(Cc3ccc(C)o3)C(CCO)C2)c(-n2cccn2)c1 (stereo not given),-1,-8,-7,8,-5,i
S=C1NCCN1CC1CCN(CCC23CC4CC(CC(C4)C2)C3)CC1,5,85*,-11,-31,nt,i
O=C(CCc1ccccc1)N/N=C/c1cccc(O)c1,-4,-2,0,9,0,i
CC1CCC2(CC1)NC(=O)N(CC(=O)c1ccc(CNC(=O)C(C)(C)C)s1)C2=O (stereo not given),-5,-12,-5,8,-13,i
Cc1ccc(-c2csc(N)n2)cc1,-18,14,-3,-3,1,i
Cc1ccc(-n2nc3c(=O)n(CCCC(=O)N4CCCCC4)nc(C)c3c2C)cc1,1,-5,-6,-3,-2,i
O=C(NC1CC1)c1cc(-c2ccc(Br)cc2)nc2ccccc12,36*,-6,-5,1,3,i
SMILES,SKN-1 inh,M1 antag,CHRM1 agonist,CHRM1 PAM,ATG4B inhibitor,Myeloid diff MLP
Cc1ccccc1NC(=O)CSc1ccncc1,9,-15,-2,8,8,i
O=C(O)c1cn(-c2ccc(F)cc2)c2cc(Cl)c(F)cc2c1=O,3,-7,1,1,2,nt
Cc1ccccc1-c1cc(=O)c2c(O)cccc2o1,1,-10,-5,2,16,i
N#C/C(=C\c1ccc(N2CCOCC2)cc1)c1ccccc1,48*,-1,-8,-1,1,i
CC(=NCc1ccccc1)c1ccc(O)cc1O,5,-11,-2,10,nt,i
COC(=O)c1ccc(COc2cccn3c(N(C)C(=O)CCC4CCCC4)c(C)nc23)cc1,-4,26,-4,-25,nt,i
COc1ccccc1CNc1nc(NCc2ccccc2SC)c2sccc2n1,19,37*,-3,-21,nt,i
